From the GenesisPotency data set come the findings set out here.

In all, about 65,000 compounds went through this assay and about 45 (0.07%) were called active. The call rests on the fitted dose curve. The full list was thinned out, with actives kept by preference.

This assay relates to T1, .
T1 sequence (whole entry): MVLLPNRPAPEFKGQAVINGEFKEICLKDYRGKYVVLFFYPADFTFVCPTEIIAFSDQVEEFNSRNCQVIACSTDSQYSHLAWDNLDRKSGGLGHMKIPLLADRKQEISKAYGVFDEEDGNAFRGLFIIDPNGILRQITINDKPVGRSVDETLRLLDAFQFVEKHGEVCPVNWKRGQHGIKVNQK
Nature of the assay: Schistosoma Mansoni Peroxiredoxins (Prx2).
Turning to `COC(=O)Cc1c(C)c2ccc(OC(=O)c3ccco3)cc2oc1=O`, the call was active. Consider `c1ccc(Cc2nn3c(C4COc5ccccc5O4)nnc3s2)cc1` (stereo not given), for which the call was inactive.

Consider `CC(=O)Oc1cc(OC(C)=O)c2c(C)cc(=O)oc2c1`, for which the outcome was active. Turning to `Cc1cc(C)c2cc(CN(CC3CCCO3)S(=O)(=O)c3ccc4c(c3)OCCO4)c(=O)[nH]c2c1` (stereo not given), the result was active.

Take `CCC(=O)Oc1ccc2c(C)c(Cl)c(=O)oc2c1`: the result was active.

Regarding `O=C(/N=C1\NC(=O)C(F)(C(F)(F)F)S1)NC1CCCCC1` (stereo not given), the compound was classed as active. On to `CCc1nc(OCCN(CC)CC)c2oc3ccccc3c2n1.Cl`, for which the compound was called inactive. Consider `COc1ccc(S(=O)(=O)N(Cc2cc3ccc(OC)cc3[nH]c2=O)CC2COCCO2)cc1` (stereo not given), for which the call was active.

Take `O=C1c2ccccc2C(=O)N1CCCCn1c(=O)oc2ccccc21`: the call was inactive. As for `CN(C)c1oc(-c2ccccc2Cl)nc1C#N`, the compound was classed as active.
